Holding throughout (assay): NCI-60 one-dose screen, 48 h (100 = growth as untreated, 0 = no growth, -100 = all killed)
Holding throughout (settings): 10 µM

The subject of assay [1] is HCT-15 colon.
For assay [2], the system named is HT29 colon.
The subject of assay [3] is SNB-19 CNS.
Assay [4] relates to U251 CNS.
Assay [5] deals with PC-3 prostate.
The test system of assay [6] is SK-MEL-5 melanoma.
The subject of assay [7] is UACC-62 melanoma.
Assay [8] concerns LOX IMVI melanoma.
Assay [9] deals with SK-MEL-28 melanoma.
Assay [10] deals with SK-MEL-2 melanoma.
Assay [11] has as its system EKVX NSCLC.
The test system of assay [12] is SN12C renal.
In assay [13] the test system is UO-31 renal.
The test system of assay [14] is TK-10 renal.
Assay [15] has as its system ACHN renal.
Assay [16] relates to CAKI-1 renal.
For assay [17], the system named is A498 renal.
Assay [18] concerns CCRF-CEM leukemia.
Assay [19] concerns MOLT-4 leukemia.
Assay [20] has as its system SNB-75 CNS.

Structures are written as SMILES. The panel holds about 83,000 compounds, 20% with a hit somewhere; the sample as a whole holds those more often.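 Assay: single dose, 48 h. Readout: percent growth (0 = no net growth; negative = cell death). Active: <10.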 A number with no mark means an inactive call. Active and inactive are the calls of the source.

`COc1ccc(/C=C/C(=O)c2ccc(N3CCN(C)CC3)cc2)c(C(F)(F)F)c1`: the growth in [1] was -68.5% (active); in assay [2] it was -52% (active); in assay [3], 54.5%; in [4], 5.33% (active); in assay [5], 43.5%; in assay [6], 36.7%. Besides, the growth in assay [7] is -31.4% (active); in [8] it was -86.4% (active); in assay [9] it was 52%; in assay [10], 94.6%; in assay [11], 49%; in assay [12], 42.5%. The growth in assay [13] was 44.2%; in assay [14] it was 71.7%; in assay [15] it was 55.6%; in assay [16], 41.4%; in [17], 59.5%; in assay [18], 27.3%. For the same compound, the growth in assay [19] was 10.8%.
`COc1ccc2[nH]c(=O)c(CSc3nccc(-c4ccc(Cl)cc4)n3)cc2c1`: the growth in assay [1] is 36.3%; in [2], 33.9%; in assay [3], 40.5%; in assay [4], 13%; in assay [5], 29.3%; in assay [6], 44.8%. The growth in [7] was 37.9%; in assay [8] it was 27.9%; in assay [9] it was 45.3%; in [10], 42.9%; in [11], 7.4% (active); in [12], 34.4%. The growth is 7.11% (active) in [13]; 19.6% in [14]; -46.2% (active) in [15]; -75.9% (active) in [16]; 45.5% in assay [17]; 32.6% in assay [18]. The growth in [19] is 22%.
`CS(=O)(=O)Nc1ccc(-c2ccc3c(c2)ncn3-c2ccc(NC(=O)Nc3ccc(Br)cc3)cc2)cc1`: the growth in assay [1] was 8.63% (active); in assay [2] it was 7.09% (active); in assay [3] it was 16.6%; in assay [5] it was 10.4%; in [6], -86.2% (active); in assay [7], -35.6% (active). For the same compound, the growth is 1.1% (active) in assay [8]; 1.57% (active) in [9]; -52.1% (active) in assay [10]; -0.46% (active) in assay [11]; 14.2% in assay [12]; 2.62% (active) in assay [13]. The growth in assay [14] is 25.7%; in [15], 4.12% (active); in assay [16], 2.14% (active); in assay [17], -17% (active); in [18], -14.9% (active); in [19], -18.4% (active).
Take `O=S(=O)(Nc1ncccn1)c1ccc(-n2c(-c3ccc(Br)cc3)nc(-c3ccccc3)c2-c2ccccc2)cc1`: the growth in [2] is 41.8%; in [3], 23.3%; in [4], 30.8%; in assay [5], 22.3%; in assay [6] it was 25.3%; in [7], 34.3%. The growth in assay [8] was 32.2%; in assay [9], 29.3%; in [10] it was 56.8%; in assay [11], 16.1%; in assay [12], 35.9%; in assay [14], 56.7%. For the same compound, the growth is 38.5% in [15]; 23.7% in assay [16]; -1.34% (active) in [17]; 18.6% in assay [18]; 22.4% in assay [19].
Turning to `C/C(=C\CC/C=C(\C)CC/C=C(\C)CC[C@@H](O)C(C)(C)O)CC/C=C(\C)CC[C@@H](O)C(C)(C)O`, the growth in [2] was -67% (active); in assay [20], 70.2%; in assay [3] it was 61.4%; in assay [4] it was 33.2%; in assay [5], 7.84% (active); in assay [6], -16.3% (active). Further, the growth was 46.2% in assay [7]; 28.7% in [8]; 38% in [9]; 52.1% in [10]; 34.5% in assay [11]; 12% in assay [12]. In addition, the growth is 30.5% in assay [13]; 64.6% in assay [14]; 37.5% in [15]; 73.6% in [17]; 0.465% (active) in assay [19].
Turning to `O=C(NO)c1ccc(-c2nc3ccc4[nH]ncc4c3c3c2CCCC3)cc1`, the growth is 6.1% (active) in assay [2]; -77.1% (active) in assay [20]; -19.4% (active) in assay [3]; -39.1% (active) in [4]; 15.8% in assay [5]; -88.9% (active) in assay [6]. Also, the growth in [7] was -65.8% (active); in assay [8] it was -90.6% (active); in assay [9], -55% (active); in assay [10] it was -89.7% (active); in [11] it was -19.4% (active); in [12] it was -13.8% (active). In addition, the growth in [13] was -15.8% (active); in [14], 20.2%; in assay [15], 2.16% (active); in [16] it was -0.924% (active); in assay [17], -49.1% (active); in assay [18], 5.08% (active). Moreover, the growth in assay [19] is 3.76% (active).
For `CCCSc1nc(NC2CC2)c(C#N)c(-c2ccc(OC)cc2)n1`, the growth in assay [2] was 90.1%; in assay [3], 70.3%; in assay [4], 87.4%; in [5], 95.3%; in [6] it was 98.2%; in [7], 83.7%. The growth in assay [8] is 93.9%; in [9], 118%; in assay [10], 118%; in [11] it was 101%; in [12], 91.9%; in assay [13], 93.6%. The growth in assay [15] is 85.2%; in [16] it was 86.9%; in assay [17] it was 100%; in assay [18], 97.1%; in assay [19] it was 100%.
As for `COC1=C[C@@]23CCC(=O)N2CCc2cc4c(cc2[C@H]3[C@H]1OC(=O)C(C)(C)O)OCO4`, the growth in [2] was 106%; in [20], 74.1%; in assay [3] it was 94.1%; in [4] it was 104%; in assay [5], 92.1%; in assay [6] it was 99.3%. Besides, the growth in assay [7] is 89.1%; in assay [8], 96.6%; in [10], 104%; in [11], 97.2%; in [12], 96.5%; in [13], 87.5%. Moreover, the growth in [14] was 97.7%; in assay [15], 103%; in assay [16], 95.6%; in [17], 108%; in assay [18], 99.3%; in [19], 86.7%.

These data come from PubChem BioAssay (NCI).
